Several values for one entry are separate records, joined by “and”; a condition that tells them apart may be missing. Identical values can stand only once.

As usually defined, the inhibition is the change of the read-out against control, counted positive when it falls.

The target in this assay is Solute carrier family 2, facilitated glucose transporter member 1 (Homo sapiens) (UniProt P11166). Briefly: ST_JUDE_LEISH: Cytotoxicity at 2uM final concentration against transgenic Leishmania Mexicana promastigotes LmGLUT1 that are glucose transport deficient and complemented with the human glucose transporter GLUT1. Activity is measured by DNA content using SYBR green in vitro. The assay is classed as functional.
Chain of Solute carrier family 2, facilitated glucose transporter member 1 (Homo sapiens) (P11166 whole entry): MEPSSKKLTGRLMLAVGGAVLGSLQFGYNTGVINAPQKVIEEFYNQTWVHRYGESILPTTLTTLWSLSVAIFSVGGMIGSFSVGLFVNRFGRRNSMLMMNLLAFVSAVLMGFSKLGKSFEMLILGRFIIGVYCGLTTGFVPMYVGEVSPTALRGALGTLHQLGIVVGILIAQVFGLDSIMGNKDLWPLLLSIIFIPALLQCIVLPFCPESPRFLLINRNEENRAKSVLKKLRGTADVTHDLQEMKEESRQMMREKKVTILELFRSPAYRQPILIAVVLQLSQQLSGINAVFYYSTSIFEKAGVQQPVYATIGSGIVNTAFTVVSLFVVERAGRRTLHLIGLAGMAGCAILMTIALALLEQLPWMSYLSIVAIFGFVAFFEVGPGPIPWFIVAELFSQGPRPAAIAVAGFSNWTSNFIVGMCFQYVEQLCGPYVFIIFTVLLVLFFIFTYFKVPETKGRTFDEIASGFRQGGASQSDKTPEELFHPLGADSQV
Take `O=C(Nc1ccc(OC2CCN(Cc3ccsc3)C2)c(Cl)c1)c1ccco1` (stereo not given): the inhibition came to 0.28%. On to `Cc1ccc2c(=O)cc(CCc3cccc(F)c3F)n(CC(=O)N(Cc3ccc(-c4ccc(C(F)(F)F)cc4)cc3)C3CCN(C)CC3)c2n1`, for which the inhibition turned out to be 2%. The value for `CCCC(CNC(=O)c1cc2c(Cl)cc(Cl)cc2[nH]1)CNc1cc(=O)c2ccccc2[nH]1` (stereo not given) was 1.99%; that for `Cc1cc(SC(C)(C)C)cc2c(Cl)c(C(N)=O)cnc12` was 89%. Turning to `O=c1ccc2ccc(F)cc2n1CCN1CCC(NCc2ccc(-c3ccccn3)s2)CC1`, the inhibition came to 4.21%. The value for `CC[C@H](C)CNC(=O)c1ccnc(-c2ccc(CNCCCc3ccccc3)cc2)c1` was 1.95%; that for `CCc1c[nH]c2c(N3CCCS3(=O)=O)cc(C(=O)N[C@@H](Cc3ccccc3)[C@H](O)CNC(C)(C)CCCC(C)C)cc12` was 1.92%; that for `CN(C)CCOc1cc(NC(=O)Nc2ccc3c(c2)CCCC3=O)ccc1I` was 5.03%.

As for `COc1ccc(NS(=O)(=O)c2ccc(C(=O)Nc3ccc(OC(F)(F)F)cc3)cc2)cc1N1CCN(CC2CC2)CC1`, the inhibition came to 6.41%. Then `CC(C)NCc1ccc(-c2cccc(NC(=O)c3cccc(Cl)c3)c2)cc1`, with 17.7%; and `CO/C(=C\C=C\c1cc2cc(Cl)c(Cl)cc2[nH]1)C(=O)NCCCN1CCN(Cc2ccccc2)CC1`, with 2.32%; and `Cc1ccc(F)cc1-c1cc(N2CCCN(C(=O)c3ccc(Br)o3)CC2)ncn1`, with 0.81%. Then `Cc1ccc2[nH]c(C)c(Br)c(=O)c2c1`, with -1%. As for `COc1ccc2nc3cc(Cl)ccc3c(NCCCCCCNc3c4ccc(Cl)cc4nc4ccc(OC)cc34)c2c1`, the inhibition was determined as 10.3%.

Regarding `CCN(CC)c1nc(-c2ccccc2)cc(-c2ccccc2)c1C#N`, the inhibition is 1.31%.

For the molecule `Cc1n[nH]c2ccc(-c3cc(OC[C@@H](N)Cc4ccccc4)cnc3-c3ccc(OCc4cccc(F)c4)cc3)cc12`, the inhibition was -0.24%. The value for `CC(=O)N1CCN(c2ccc(NC(=O)c3oc(-c4ccccc4)nc3C(F)(F)F)cn2)CC1` was 1.92%; that for `COc1cccc(CNC[C@@H](O)[C@H](Cc2ccccc2)NC(=O)c2cc3c4c(c2)c(C(C)C)cn4CCS(=O)(=O)N3C)c1` was 8.36%; that for `Cc1cc(N[C@@H](CC(C)C)C(=O)NCCc2ccccc2)nc(NCC2CCCCC2)n1` was 6.58%.

As to `COc1ccccc1C1CCN(C2CCC(NC(=O)/C=C/c3cccc(Cl)c3)CC2)CC1` (stereo not given), the inhibition was 3.59%. The value for `Cc1nc(-c2cccc(C(=O)Nc3cnc4ccccc4c3)c2)no1` was 5.51%; that for `COc1cc(NC(=O)c2ccc3c(=O)n(Cc4ccccc4)c(=S)[nH]c3c2)cc(OC)c1OC` was 5.79%. On to `O=C(/C=C/c1ccc(Cl)cc1)NCCCCCN1CCCC(C(=O)Nc2ccc(F)c(Cl)c2)C1` (stereo not given), for which the inhibition amounted to 2.06%. Then `Oc1c(Br)cc2oc3c(c2c1CNCc1ccccc1)CCCC3`, with -0.72%.

On to `CC(=O)Nc1ccc(S(=O)(=O)Nc2c(C)cc(Cc3cnc(N)nc3N)cc2C)cc1`, for which the inhibition is -0.22%.

`CC1CN(CC(O)Cn2c3ccc(Br)cc3c3cc(Br)ccc32)CC(C)O1` (stereo not given): the inhibition came out at 2.95%. Then `Cc1cccc(C(=O)NCCCN2CCC(NC(=O)/C=C/c3ccc(Cl)c(Cl)c3)CC2)c1`, with 1.05%; and `Cc1cc(N(CCO)CCCN2CCCCC2)nc(Nc2ccc(Cl)cc2)n1`, with 1.77%. The value for `CC(=O)Nc1ncc(C(=O)Nc2ccc(-c3cccc(-c4nc5cc(C(F)(F)F)ccc5[nH]4)c3)cc2)s1` was -2.18%. `Clc1ccc(CNc2nc(NCCc3c[nH]cn3)nc(Nc3ccc4c(c3)OCO4)n2)cc1`: the inhibition turned out to be 2.28%.

Consider `COc1ccc(-c2cnc(NCc3ccccc3)nc2)cc1CNC1CCN(C)CC1`, for which the inhibition was -0.17%. Then `COc1ccc(C2C(C(=O)Nc3cc(C)ccc3OC)c3ccccc3C(=O)N2C)cc1` (stereo not given), with 5.62%. The value for `CCN(CC)CCCN(C(=O)Nc1cc(F)cc(F)c1)c1nc(-c2ccc(F)cc2)cs1` was 1.8%.

`O=C(Nc1nc2cc(S(=O)(=O)NCCc3ccc(F)cc3)ccc2n1CCCn1ccnc1)c1ccc(Cl)cc1`: the inhibition amounted to 1.74%.

For the molecule `CN(C)c1ccc(CN2CCC(NC(=O)c3ccc(-c4cccc(F)c4)s3)CC2)cc1`, the inhibition came to 4.53%. Consider `Cc1ccc(-c2ccc3c(c2)C=C(C(=O)NC2CCN(CCNC(=O)c4cccc(C(F)(F)F)c4)CC2)CCC3)cc1`, for which the inhibition is 5.7%. Then `O=C1Nc2cccc3c2C1(CCCCN1CCC(c2cc4ccncc4[nH]2)CC1)CCC3` (stereo not given), with -0.19% and 8.55%. On to `Cc1nc(C)c(-c2ccc(Sc3ccc(Cl)cc3)cc2)c(O)c1Br`, for which the inhibition was -2.06%.

`Nc1c(Cl)cc(C(O)CNCCCCCCCCCc2ccccn2)cc1Cl` (stereo not given): the inhibition turned out to be 0.94%. Regarding `O=C(Nc1ccccc1)c1ccc(N2CCC(COc3cccc(C(F)(F)F)c3)CC2)nc1`, the inhibition is 1.05%.

These data come from ChEMBL document CHEMBL3433997, “St. Jude Leishmania screening dataset” (2016).
